Measured values reported in the supplement of paper PMC9694430.
Structures can show the parent of a compound that is named as a salt.

Legend:
Assay in all cases: thermal shift delta Tm vs DMSO control; higher = stronger stabilization (binding)
Settings in all cases: 12.5 µM; protein concentration 2 µM
LOC_OS02G45750-cb003 = test system: LOC_OS02G45750-cb003
In short: (§1)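 Rice kinase domain constructs were expressed in E. coli, purified, and tested by differential scanning fluorimetry with compound added in DMSO. Each well of a 96-well plate held 19.5 μl of 2 μM kinase in 100 mM potassium phosphate pH 7.5, 150 mM NaCl, 10% glycerol and 5 × SYPRO Orange, and fluorescence was read from 25°C to 95°C at 0.05°C/s. The melting temperature shift is the mean of triplicates, taken against protein with DMSO alone after Boltzmann fitting.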

LOC_OS02G54510-cb004 = test system: LOC_OS02G54510-cb004
In short: as §1

LOC_OS03G04050-cb001 = test system: LOC_OS03G04050-cb001
In short: as §1

LOC_OS03G12390-cb001 = test system: LOC_OS03G12390-cb001
In short: as §1

LOC_OS03G27990-cb004 = test system: LOC_OS03G27990-cb004
In short: as §1

LOC_OS03G50450-cb001 = test system: LOC_OS03G50450-cb001
In short: as §1

LOC_OS03G50810-cb003 = test system: LOC_OS03G50810-cb003
In short: as §1

LOC_OS04G35114-cb001 = test system: LOC_OS04G35114-cb001
In short: as §1

LOC_OS04G38480-cb003 = test system: T1, LOC_OS04G38480-cb003
T1 sequence (whole entry): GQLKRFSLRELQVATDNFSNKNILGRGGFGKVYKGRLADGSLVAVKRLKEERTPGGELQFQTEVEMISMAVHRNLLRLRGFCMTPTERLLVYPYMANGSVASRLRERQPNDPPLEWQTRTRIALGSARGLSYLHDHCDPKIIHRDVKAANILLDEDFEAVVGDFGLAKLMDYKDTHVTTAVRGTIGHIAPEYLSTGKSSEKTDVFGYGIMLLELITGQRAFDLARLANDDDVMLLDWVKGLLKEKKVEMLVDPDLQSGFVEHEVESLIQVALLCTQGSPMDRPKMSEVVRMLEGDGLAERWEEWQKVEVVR
In short: as §1

LOC_OS04G41100-cb001 = test system: T2, LOC_OS04G41100-cb001
T2 sequence (whole entry): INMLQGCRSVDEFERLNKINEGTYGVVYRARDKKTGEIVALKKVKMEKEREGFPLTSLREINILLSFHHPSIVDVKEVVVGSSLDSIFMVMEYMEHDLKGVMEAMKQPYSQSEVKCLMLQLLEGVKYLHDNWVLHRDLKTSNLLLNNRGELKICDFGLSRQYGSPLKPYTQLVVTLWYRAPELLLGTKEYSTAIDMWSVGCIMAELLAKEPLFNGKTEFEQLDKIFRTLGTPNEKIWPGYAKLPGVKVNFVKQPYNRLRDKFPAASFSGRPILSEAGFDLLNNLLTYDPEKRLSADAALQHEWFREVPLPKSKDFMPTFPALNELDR
In short: as §1

Row | Structure (SMILES) | thermal shift delta Tm (LOC_OS02G45750-cb003) [°C] | thermal shift delta Tm (LOC_OS02G54510-cb004) [°C] | thermal shift delta Tm (LOC_OS03G04050-cb001) [°C] | thermal shift delta Tm (LOC_OS03G12390-cb001) [°C] | thermal shift delta Tm (LOC_OS03G27990-cb004) [°C] | thermal shift delta Tm (LOC_OS03G50450-cb001) [°C] | thermal shift delta Tm (LOC_OS03G50810-cb003) [°C] | thermal shift delta Tm (LOC_OS04G35114-cb001) [°C] | thermal shift delta Tm (LOC_OS04G38480-cb003) [°C] | thermal shift delta Tm (LOC_OS04G41100-cb001) [°C]
1 | CN(c1ccccc1CNc1nc(Nc2ccc3c(c2)CC(=O)N3)ncc1C(F)(F)F)S(C)(=O)=O | 11.6 | 1.85 | 0.4 | 6.91 | 2.93 | 3.16 | 5.31 | 5.87 | 3.54 | 2.86
2 | Cc1ccc2nc(NCCN)c3ncc(C)n3c2c1 | 1.07 | 0.24 | 0.59 | -0.09 | 0.55 | 0.62 | 0.58 | 0.91 | 0.69 | 1.54
3 | CCn1c(-c2nonc2N)nc2c(C#CC(C)(C)O)ncc(OC[C@H]3CCCNC3)c21 | 0.16 | -0.17 | 0.51 | -0.08 | 0.32 | 0.05 | 0.05 | 0.41 | 0.66 | 1.1
4 | CNC(=O)c1ccccc1Nc1nc(Nc2ccc(N3CCOCC3)cc2OC)ncc1Cl | 1.17 | -0.15 | 0.35 | 4.35 | 0.45 | 0.26 | 2.21 | 2.54 | 1.62 | 0.51
5 | CC(C)(O)CNc1ncc(-c2ccnc(Nc3ccncc3)n2)c(CC2CC2)n1 [VPS34 inhibitor 1 (Compound 19, PIK-III analogue)] | 2.27 | 0.29 | 0.5 | 0.77 | 0.32 | 0.37 | 0.9 | 1.51 | 1.97 | 0.43
6 | COCCOc1ccc2c(c1)ncn2-c1ccc2cccc(N3CCC(N)CC3)c2n1 | 16.5 | 0.43 | 0.25 | 1.73 | 6.71 | 0.27 | 8.81 | 10 | 2.9 | 0.51
7 | O=C1Nc2ccccc2/C1=C1/Nc2ccccc2C1=O [Indirubin] | 2.07 | 0.45 | 0.62 | 0.59 | 0.23 | 0.08 | 1.48 | 3.86 | 0.97 | 0.98
8 | CN1CCC(COc2cnc(-c3cccc(Cn4nc(-c5cccc(C#N)c5)ccc4=O)c3)nc2)CC1 | -0.03 | -0.06 | 0.23 | -0.02 | 0.03 | 0.11 | 0.09 | 1.33 | 0.26 | 0.35
9 | Oc1c(F)cc(-c2cnccc2-c2ccc(N3CCOCC3)cc2)cc1F | 0.77 | 0.07 | 0.28 | -0.05 | 0.11 | 0.25 | 0.2 | 1.09 | 0.6 | 0.44
10 | Nc1ncccc1-c1nc2ccc(-c3ccccc3)nc2n1-c1ccc(C2(N)CCC2)cc1 [Miransertib (ARQ 092) HCl] | 0.57 | -0.18 | 0.2 | -0.09 | 0.04 | 0.49 | -0.05 | 0.38 | 0.6 | 0.18
11 | COc1cc2ncnc(Nc3cccc(Cl)c3)c2cc1OC [AG-1478 (Tyrphostin AG-1478)] | 4.64 | 0.2 | 0.25 | 2.86 | 0.56 | 0.38 | 2.25 | 6.57 | 2.27 | 0.04
